Assay [1] can be described thus: small molecules captured by biotinylated probe aFSTL3 – biochemical, small-molecule microarray, fluorescence 635/667, stem cell growth factor project, primary screen (AID 1064).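 Also: measures binding of the biotinylated anti-FSTL3 antibody to printed compounds.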 Particulars: higher = more signal.
Assay [2] is described as follows: binders from COS7 lysate, DM2A8 probe, primary screen, torsin A project, cell lysate, small-molecule microarray, fluorescence 635/667 (AID 1065). Particulars: higher = more signal, COS7 lysate expressing mutant human TOR1A.
Assay [3] can be described thus: small molecules captured by biotinylated probe aFGF2 – biochemical, small-molecule microarray, fluorescence 635/667, stem cell growth factor project, primary screen (AID 1067).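 Also: measures binding of biotinylated aFGF2 protein to printed compounds on slides; z-score merges feature fluorescence and signal-to-noise across triplicate slides.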 The conditions noted are these: higher = more signal.
Assay [4] can be described thus: small molecules captured by biotinylated probe aFGF10 – biochemical, small-molecule microarray, fluorescence 635/667, stem cell growth factor project, primary screen (AID 1071).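 Also: score merges 667 nm spot intensity and signal to noise from triplicate slides.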 Particulars: higher = more signal.
In assay [5] the target is Neurogenic locus notch homolog protein 2 (Homo sapiens) (UniProt Q04721). The assay is described as follows: small molecules binding Notch2 protein – biochemical, small-molecule microarray, 635 nm fluorescence, stem cell growth factors, primary screen (AID 1073). The conditions noted are these: higher = more signal.
The target in assay [6] is Pro-neuregulin-1, membrane-bound isoform (Homo sapiens) (UniProt Q02297). The assay is described as follows: small molecules binding neuregulin-1 protein – biochemical, small-molecule microarray, fluorescence 635/667, psychiatric disease protein project, primary screen (AID 1075).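 Also: score combines 667 nm spot fluorescence with signal to noise.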 The conditions noted are these: NRG1 binding, 635 nm fluorescence, higher = more signal.
Assay [7] relates to Neuregulin-1 EGF-like domain. The assay is described as follows: small molecules binding NRG1 EGF domain – biochemical, small-molecule microarray, 635 nm fluorescence, primary screen (AID 1081).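 Also: binding of the protein to compounds printed on small-molecule microarray slides.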 Particulars: higher = more signal.
Assay [8] in a line: FRG1 expression reporter modulators in myotubes – cell-based, C2C12 myotubes, firefly/Renilla luciferase, luminescence, FRG1 inhibition for FSHD, primary screen (AID 1084). Particulars: FRG1 promoter luciferase, higher = more signal, called active from +8 up or from −8 down.
Assay [9] in a line: small molecules captured by biotinylated probe aFST – biochemical, small-molecule microarray, fluorescence 635/667, stem cell growth factor project, primary screen (AID 1086).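 Also: score merges 667 nm fluorescence with signal-to-noise of each printed compound spot.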 The conditions noted are these: higher = more signal.
The nature of assay [10]: binders of probe aHhip on microarray, primary screen, stem cell growth factor project, biochemical, small-molecule microarray, fluorescence 635/667 (AID 1087).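 Also: score merges spot fluorescence at 667nm with spot signal to noise ratio.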 The conditions noted are these: higher = more signal.
The subject of assay [11] is PRMT1 (protein arginine N-methyltransferase 1). The assay is described as follows: small molecules binding arginine methyltransferase PRMT1 – biochemical, small-molecule microarray, 635 nm fluorescence, primary screen (AID 1088).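 Also: binding of Prmt1 protein to compounds spotted on small-molecule microarray slides.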 The conditions noted are these: higher = more signal.
Assay [12] can be described thus: growth effects on S. cerevisiae YJM789 – YJM789 clinical isolate, OD600, 24 h, basal, primary screen (AID 1089).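 Also: growth of clinical yeast isolate S. cerevisiae YJM 789 seeded 1000 cells per well; test concentration not given here.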 Particulars: higher = more signal, called active from +8 up or from −8 down.
Assay [13] can be described thus: S. pombe growth modifiers, basal conditions – strain 972, OD600, 24 h, no modulator, primary screen (AID 1090).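 Also: basal condition with compound alone and no growth modifier present; test concentration not given here.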 The conditions noted are these: S. pombe 972 growth, higher = more signal, called active from +8 up or from −8 down.
Assay [14] is described as follows: budding yeast growth modifiers under rapamycin – strain BY4716, OD600, 96 h, primary screen (AID 1091). Also: test concentration not given here. The conditions noted are these: S. cerevisiae BY4716 + rapamycin, higher = more signal, called active from +8 up or from −8 down.
For assay [15], the target named is Torsin-1A-interacting protein 2 (Homo sapiens) (UniProt Q8NFQ8). The assay is described as follows: small molecules binding lysate-expressed LULL1 – cell lysate, human LULL1 lysate, 635/667 nm fluorescence, primary screen (AID 1092).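 Also: score merges per-feature 667 nm fluorescence with signal-to-noise.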 The conditions noted are these: small-molecule microarray, hLULL1 lysate binding, 635 nm fluorescence; higher = more signal.
Assay [16] in a line: optical density change of DRC41 E. coli – strain DRC41, OD650, 24 h, E. coli filamentation project, primary screen (AID 1093).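 Also: MC1000 strain lacking acrAB efflux and sulA so SOS filamentation is blocked; test concentration not given here.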 Particulars: E. coli DRC41 growth, higher = more signal, called active from +8 up or from −8 down.
Assay [17] in a line: probe aLefty2 binding to arrayed compounds – biochemical, biotinylated probe, 635/667 nm fluorescence, primary screen (AID 1094).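 Also: score merges spot fluorescence near 667 nm with spot signal-to-noise ratio.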 Particulars: small-molecule microarray, higher = more signal.
The subject of assay [18] is Noggin (protein binding on small-molecule microarray). The assay is described as follows: small molecules binding Noggin protein – biochemical, 635/667 nm fluorescence, primary screen (AID 1095).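 Also: score merges 667 nm feature fluorescence with signal to noise over triplicate slides.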 Particulars: 635 nm fluorescence, higher = more signal.
Assay [19] addresses Neurogenic locus notch homolog protein 3 (Homo sapiens) (UniProt Q9UM47). The assay is described as follows: small molecules binding NOTCH3 protein – biochemical, 635/667 nm fluorescence, primary screen (AID 1096). Particulars: small-molecule microarray, 635 nm fluorescence, higher = more signal.
Assay [20] in a line: probe aEGFR binding to arrayed compounds – biochemical, biotinylated probe, 635/667 nm fluorescence, primary screen (AID 1097).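 Also: probe is a biotinylated anti-EGFR antibody binding compounds printed on slides; score combines fluorescence near 667 nm and signal to noise of each spot.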 Particulars: small-molecule microarray, higher = more signal.

Active and inactive are the calls of the source.

This note sets out measurements from PubChem BioAssay.

Neurogenic locus notch homolog protein 2 (Homo sapiens), sequence (Q04721 whole entry, looked up, canonical isoform): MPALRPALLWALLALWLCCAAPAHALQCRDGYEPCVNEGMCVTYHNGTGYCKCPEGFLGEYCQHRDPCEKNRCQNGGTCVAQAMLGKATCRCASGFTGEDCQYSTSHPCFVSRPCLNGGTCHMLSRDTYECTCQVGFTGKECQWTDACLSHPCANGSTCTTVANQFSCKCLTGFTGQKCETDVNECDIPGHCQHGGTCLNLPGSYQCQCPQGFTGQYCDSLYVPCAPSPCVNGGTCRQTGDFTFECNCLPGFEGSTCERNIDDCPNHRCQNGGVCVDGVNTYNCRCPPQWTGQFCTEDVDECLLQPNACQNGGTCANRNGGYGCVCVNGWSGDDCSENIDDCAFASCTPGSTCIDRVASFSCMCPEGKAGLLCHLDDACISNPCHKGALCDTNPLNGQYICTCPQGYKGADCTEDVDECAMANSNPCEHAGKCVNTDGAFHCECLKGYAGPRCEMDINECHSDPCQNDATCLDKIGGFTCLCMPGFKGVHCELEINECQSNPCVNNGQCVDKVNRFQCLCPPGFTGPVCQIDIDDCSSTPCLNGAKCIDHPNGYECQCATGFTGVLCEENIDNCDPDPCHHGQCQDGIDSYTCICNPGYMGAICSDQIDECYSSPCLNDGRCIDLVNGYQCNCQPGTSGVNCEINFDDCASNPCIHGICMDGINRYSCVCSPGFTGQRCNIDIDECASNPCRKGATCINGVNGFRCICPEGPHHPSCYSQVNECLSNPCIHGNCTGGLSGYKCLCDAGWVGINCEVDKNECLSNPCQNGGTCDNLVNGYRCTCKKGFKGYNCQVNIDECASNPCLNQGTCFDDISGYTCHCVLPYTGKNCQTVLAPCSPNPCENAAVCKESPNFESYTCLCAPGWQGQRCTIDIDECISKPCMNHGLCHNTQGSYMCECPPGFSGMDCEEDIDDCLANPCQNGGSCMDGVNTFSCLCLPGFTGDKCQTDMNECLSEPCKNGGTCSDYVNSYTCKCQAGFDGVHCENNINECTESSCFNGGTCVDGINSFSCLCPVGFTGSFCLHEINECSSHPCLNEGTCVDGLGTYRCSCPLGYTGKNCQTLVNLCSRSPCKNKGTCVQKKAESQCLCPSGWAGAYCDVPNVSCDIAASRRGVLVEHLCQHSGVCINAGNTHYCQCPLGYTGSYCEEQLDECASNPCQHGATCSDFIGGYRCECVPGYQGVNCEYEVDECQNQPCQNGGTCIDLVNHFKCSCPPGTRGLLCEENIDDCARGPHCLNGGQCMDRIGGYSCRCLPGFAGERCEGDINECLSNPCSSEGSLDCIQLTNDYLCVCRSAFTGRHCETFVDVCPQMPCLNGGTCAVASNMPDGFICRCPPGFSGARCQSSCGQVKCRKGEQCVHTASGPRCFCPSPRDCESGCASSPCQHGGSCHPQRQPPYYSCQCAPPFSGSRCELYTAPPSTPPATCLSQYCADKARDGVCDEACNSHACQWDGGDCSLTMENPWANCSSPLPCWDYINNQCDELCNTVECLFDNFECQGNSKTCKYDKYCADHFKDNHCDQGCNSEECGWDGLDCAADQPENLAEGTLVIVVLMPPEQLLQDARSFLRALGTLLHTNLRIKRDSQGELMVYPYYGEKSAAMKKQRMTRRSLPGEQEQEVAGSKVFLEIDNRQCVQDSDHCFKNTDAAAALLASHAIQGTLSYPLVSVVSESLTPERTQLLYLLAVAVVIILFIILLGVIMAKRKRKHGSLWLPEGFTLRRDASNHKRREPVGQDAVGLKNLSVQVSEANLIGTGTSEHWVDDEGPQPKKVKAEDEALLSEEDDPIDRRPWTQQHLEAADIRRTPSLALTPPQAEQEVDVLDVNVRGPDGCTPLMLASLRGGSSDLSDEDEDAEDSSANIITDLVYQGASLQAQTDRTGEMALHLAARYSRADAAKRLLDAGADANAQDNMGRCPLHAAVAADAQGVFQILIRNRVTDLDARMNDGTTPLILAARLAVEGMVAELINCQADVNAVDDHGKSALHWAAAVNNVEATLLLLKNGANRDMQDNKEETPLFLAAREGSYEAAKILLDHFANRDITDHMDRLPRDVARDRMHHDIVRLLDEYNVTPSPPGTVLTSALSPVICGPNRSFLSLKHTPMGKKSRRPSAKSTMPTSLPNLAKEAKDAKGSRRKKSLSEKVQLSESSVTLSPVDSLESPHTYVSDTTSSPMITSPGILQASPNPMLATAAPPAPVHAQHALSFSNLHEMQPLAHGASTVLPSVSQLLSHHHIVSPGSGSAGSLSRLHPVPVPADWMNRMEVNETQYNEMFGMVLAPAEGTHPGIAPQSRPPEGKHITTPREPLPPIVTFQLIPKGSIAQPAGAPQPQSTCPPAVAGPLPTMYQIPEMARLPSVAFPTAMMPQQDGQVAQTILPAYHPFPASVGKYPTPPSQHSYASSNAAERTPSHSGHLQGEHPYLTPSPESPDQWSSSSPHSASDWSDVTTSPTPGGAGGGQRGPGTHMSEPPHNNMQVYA
Neurogenic locus notch homolog protein 3 (Homo sapiens), sequence (Q9UM47 whole entry, looked up): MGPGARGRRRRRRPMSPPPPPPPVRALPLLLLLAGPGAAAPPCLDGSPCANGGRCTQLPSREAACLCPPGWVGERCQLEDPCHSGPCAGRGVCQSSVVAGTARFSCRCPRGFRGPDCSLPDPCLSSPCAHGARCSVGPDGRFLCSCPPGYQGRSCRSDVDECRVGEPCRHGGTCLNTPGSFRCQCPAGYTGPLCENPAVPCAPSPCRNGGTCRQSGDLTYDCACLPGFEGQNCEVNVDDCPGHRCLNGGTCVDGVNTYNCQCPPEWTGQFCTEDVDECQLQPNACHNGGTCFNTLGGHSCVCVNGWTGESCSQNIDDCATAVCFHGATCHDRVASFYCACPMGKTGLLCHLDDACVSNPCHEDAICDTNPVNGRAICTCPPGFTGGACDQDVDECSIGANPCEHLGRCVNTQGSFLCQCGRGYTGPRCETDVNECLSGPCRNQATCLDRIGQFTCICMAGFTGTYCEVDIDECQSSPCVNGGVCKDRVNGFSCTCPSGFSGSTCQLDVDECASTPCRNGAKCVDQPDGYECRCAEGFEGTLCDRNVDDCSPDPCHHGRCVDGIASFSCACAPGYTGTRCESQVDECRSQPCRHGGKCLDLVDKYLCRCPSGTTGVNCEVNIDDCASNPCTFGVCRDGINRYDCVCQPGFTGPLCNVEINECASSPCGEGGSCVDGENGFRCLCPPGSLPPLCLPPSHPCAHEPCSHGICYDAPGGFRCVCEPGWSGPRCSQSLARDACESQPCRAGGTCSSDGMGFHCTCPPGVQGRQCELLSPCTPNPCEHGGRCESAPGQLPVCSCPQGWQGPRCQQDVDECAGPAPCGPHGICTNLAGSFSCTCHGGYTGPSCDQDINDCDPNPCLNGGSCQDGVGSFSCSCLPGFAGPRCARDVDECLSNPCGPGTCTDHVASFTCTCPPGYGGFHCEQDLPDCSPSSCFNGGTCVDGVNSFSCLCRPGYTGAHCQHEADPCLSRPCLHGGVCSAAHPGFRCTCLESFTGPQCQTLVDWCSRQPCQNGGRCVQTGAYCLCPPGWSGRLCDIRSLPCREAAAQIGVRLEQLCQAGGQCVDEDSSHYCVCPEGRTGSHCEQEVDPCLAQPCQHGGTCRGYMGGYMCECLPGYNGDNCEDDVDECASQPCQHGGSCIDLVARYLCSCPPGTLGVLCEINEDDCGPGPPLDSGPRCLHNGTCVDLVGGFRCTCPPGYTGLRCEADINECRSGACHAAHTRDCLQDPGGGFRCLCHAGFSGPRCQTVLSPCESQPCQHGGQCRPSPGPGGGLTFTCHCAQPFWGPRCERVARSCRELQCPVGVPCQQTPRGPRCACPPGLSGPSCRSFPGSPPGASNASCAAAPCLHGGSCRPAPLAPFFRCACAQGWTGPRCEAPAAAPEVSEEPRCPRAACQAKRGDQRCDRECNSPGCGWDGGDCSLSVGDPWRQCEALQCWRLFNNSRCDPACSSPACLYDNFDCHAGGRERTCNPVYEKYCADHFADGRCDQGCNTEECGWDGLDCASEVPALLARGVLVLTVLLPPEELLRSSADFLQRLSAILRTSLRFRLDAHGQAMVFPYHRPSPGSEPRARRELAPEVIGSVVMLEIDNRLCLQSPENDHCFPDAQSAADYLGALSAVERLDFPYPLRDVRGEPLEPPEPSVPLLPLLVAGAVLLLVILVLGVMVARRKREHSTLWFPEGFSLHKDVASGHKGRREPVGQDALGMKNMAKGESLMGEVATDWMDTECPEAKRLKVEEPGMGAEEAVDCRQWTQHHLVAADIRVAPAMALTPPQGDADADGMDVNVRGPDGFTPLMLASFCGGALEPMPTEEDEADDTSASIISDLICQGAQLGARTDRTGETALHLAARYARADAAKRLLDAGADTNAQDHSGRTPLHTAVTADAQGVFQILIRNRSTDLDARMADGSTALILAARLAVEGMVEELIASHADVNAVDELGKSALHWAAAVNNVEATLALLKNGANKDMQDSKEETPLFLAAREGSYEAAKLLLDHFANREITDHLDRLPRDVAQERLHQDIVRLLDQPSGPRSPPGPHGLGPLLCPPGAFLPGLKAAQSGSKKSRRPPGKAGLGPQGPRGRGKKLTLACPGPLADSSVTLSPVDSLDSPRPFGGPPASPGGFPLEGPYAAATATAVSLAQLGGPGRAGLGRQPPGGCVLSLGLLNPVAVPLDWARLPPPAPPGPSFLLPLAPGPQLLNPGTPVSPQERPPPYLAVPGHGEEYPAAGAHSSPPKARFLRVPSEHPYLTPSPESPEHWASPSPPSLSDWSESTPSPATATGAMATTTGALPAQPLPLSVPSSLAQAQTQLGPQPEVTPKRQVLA

Consider `CN1C(=O)C2C(C1=O)C1C=C(CCCO)C2C(C2CC2)N1Cc1cccc(OC(F)(F)F)c1` (stereo not given), for which the composite z-score in assay [1] was -0.143; in [2] it was -0.122; in assay [3], -0.13; in [4], -0.203; in [5] it was -0.254; in assay [6], 2. The composite z-score in assay [7] is 1.3; in [9] it was 0.0794; in [10], -0.242; in assay [11], 1.34; in assay [15], 3.17; in assay [17] it was -0.224. Also, the composite z-score in assay [18] was -0.0767; in assay [19], 0.203; in assay [20], -0.144. The z-score is -0.688 (inactive) in assay [8]; -1.07 (inactive) in assay [12]; -1.58 (inactive) in assay [13]; -1.15 (inactive) in [14]; 0.179 (inactive) in assay [16].

Consider `COC(=O)C1=CC(CCCO)=CC(c2cccs2)N(Cc2cc3c(cc2Br)OCO3)C=C1C(=O)OC` (stereo not given), for which the composite z-score in [1] turned out to be 0.0066; in [2], 0.951; in assay [3] it was 0.0931; in assay [4], 1.02; in assay [5] it was 1.27; in [6] it was 1.66. Moreover, the composite z-score in assay [7] was 1.33; in assay [9] it was 0.182; in assay [10], 0.0972; in [11], 1.56; in assay [15], 3.17; in assay [17], 0.109. The composite z-score in assay [18] worked out at 0.404; in assay [19], 1.12; in [20], 0.236. Further, the z-score in [8] is -2.18 (inactive); in assay [12] it was 0.74 (inactive); in assay [13], -0.997 (inactive); in [14], 0.132 (inactive); in assay [16], 0.923 (inactive).

As to `[N-]=[N+]=Nc1ccccc1C[C@@]1(C(=O)NCC(O)CO)N=C(c2ccc(OCCCO)cc2)O[C@@H]1c1ccccc1` (stereo not given in full), the composite z-score in assay [1] is 0.134; in assay [2], -0.243; in assay [3], -0.073; in assay [4], 0.165; in assay [5] it was 0.513; in assay [6] it was 0.706. The composite z-score in assay [7] was 1.1; in assay [9] it was 0.146; in assay [10], -0.0994; in assay [11] it was 0.376; in [15] it was 2.81; in [17] it was -0.0021. For the same compound, the composite z-score in [18] is -0.264; in assay [19], -0.405; in assay [20] it was -0.151. Moreover, the z-score in assay [8] is -2.46 (inactive); in assay [12], -0.558 (inactive); in assay [13], -1.09 (inactive); in assay [14], -1.31 (inactive); in [16] it was 0.883 (inactive).

Regarding `O=C1C2C=CC(C(O)C3CCCCC3)N(n3cnnc3)C2C(=O)N1Cc1ccccc1` (stereo not given), the composite z-score in [1] is -0.0187; in [2] it was 0.396; in assay [3] it was 0.0498; in [4], 0.792; in assay [5] it was 0.884; in [6], 1.07. Further, the composite z-score in assay [7] is 1.3; in assay [9], 1.47; in assay [10] it was -0.299; in [11] it was 1.51; in assay [15], 3.15; in assay [17] it was 0.145. Besides, the results for the composite z-score in [18], in assay [19] and in assay [20] were 0.915, 1.06 and 0.0201, respectively. Further, the z-score in [8] is 1.11 (inactive); in assay [12], -0.509 (inactive); in assay [13], 0.266 (inactive); in assay [14], -0.98 (inactive); in [16] it was 0.596 (inactive).

In the case of `CN(C)C(=O)[C@@]1(Cc2ccccc2CN=[N+]=[N-])COC(c2ccc(OCCCO)cc2)=N1`, the composite z-score was 0.695 in assay [1]; -0.445 in [2]; -0.085 in assay [3]; -0.0663 in assay [4]; 0.0696 in assay [5]; 1.63 in assay [6]. Further, the composite z-score is 1.1 in assay [7]; 0.681 in assay [9]; -0.134 in [10]; 0.688 in assay [11]; 2.65 in assay [15]; 0.0781 in assay [17]. In addition, the composite z-score was -0.543 in assay [18], 0.132 in assay [19] and -0.152 in [20]. Also, the z-score is -2.47 (inactive) in assay [8]; -0.352 (inactive) in [12]; -7.06 (inactive) in assay [13]; 31.3 (active) in assay [14]; 2.21 (inactive) in [16].
